Measurements taken from PubChem BioAssay (EPA / NIEHS).
Calls of active or inactive are those of the source. How the source made its calls: active means hit-call score of the fitted dose curve at least 0.9, where 1 is the maximum; inactive means score below 0.9.

Legend:
Details in all cases: mRNA level, 48 h; actives raise or lower the signal
[1] = read-out: Peroxisomal acyl-coenzyme A oxidase 1 (ACOX1) gene, ACOX1 (gene 51); test: LTEA_HepaRG_ACOX1: Life Technologies and Expression Analysis (LTEA) Assay for Peroxisomal acyl-coenzyme A oxidase 1 (ACOX1) gene using HepaRG (AID 2283467)
Outline: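 Measured by qRT-PCR against three housekeeping genes: ACOX1 transcript change in human HepaRG cells after 48 h dosing. Concentrations ran up to 100 uM in half-log steps. Curves were fitted bidirectionally relative to 0.5% DMSO.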

[2] = read-out: Bcl-2 (BAD) gene, BAD (gene 572); test: LTEA_HepaRG_BAD: Life Technologies and Expression Analysis (LTEA) Assay for Bcl-2 (BAD) gene using HepaRG (AID 2283469)
Outline: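 BAD transcript change, measured by qRT-PCR against three housekeeping genes and fitted in both directions relative to 0.5% DMSO, after 48 h chemical treatment of human HepaRG liver cells at concentrations up to 100 uM.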

[3] = read-out: Bcl-2 (BAX) gene, BAX (gene 581); test: LTEA_HepaRG_BAX: Life Technologies and Expression Analysis (LTEA) Assay for Bcl-2 (BAX) gene using HepaRG (AID 2283470)
Outline: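 Differentiated HepaRG cells exposed 48 h in serum-free induction medium, eight half-log concentrations from 100 uM, in duplicate, 0.5% DMSO vehicle. BAX mRNA by TaqMan qRT-PCR, normalised to ACTB, GAPDH and POLR2A.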

[4] = read-out: adenosine kinase (ADK) gene, ADK (gene 132); test: LTEA_HepaRG_ADK: Life Technologies and Expression Analysis (LTEA) Assay for adenosine kinase (ADK) gene using HepaRG (AID 2283471)
Outline: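 HepaRG (human liver), 48 h chemical exposure, 8-pt half-log series, top 100 uM, 0.5% DMSO vehicle. Readout: ADK mRNA by qRT-PCR vs housekeeping genes; bidirectional curve fit relative to DMSO baseline.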

[5] = read-out: Alpha-fetoprotein (AFP) gene, AFP (gene 174); test: LTEA_HepaRG_AFP: Life Technologies and Expression Analysis (LTEA) Assay for Alpha-fetoprotein (AFP) gene using HepaRG (AID 2283472)
Outline: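 Differentiated human HepaRG cells exposed 48 h in serum-free induction medium, 8-point half-log series from 100 uM in 0.5% DMSO, duplicate. AFP mRNA by qRT-PCR, normalized to ACTB, GAPDH, POLR2A; bidirectional fit vs DMSO.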

BCL2L11 (gene 10018) = test: LTEA_HepaRG_BCL2L11: Life Technologies and Expression Analysis (LTEA) Assay for Bcl-2 (BCL2L11) gene using HepaRG (AID 2283473)
Outline: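 Read-out is BCL2L11 transcript level by qRT-PCR, normalized to three housekeeping genes and fitted bidirectionally against 0.5% DMSO vehicle. HepaRG cells received chemicals for 48 h in serum-free induction medium, 100 uM down in half-log dilutions.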

[6] = read-out: Apolipoprotein A-V (APOA5) gene, APOA5 (gene 116519); test: LTEA_HepaRG_APOA5: Life Technologies and Expression Analysis (LTEA) Assay for Apolipoprotein A-V (APOA5) gene using HepaRG (AID 2283474)
Outline: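 Readout is APOA5 transcript level by qRT-PCR on Fluidigm dynamic arrays, normalized to three housekeeping genes. HepaRG cultures received chemicals for 48 h at up to 100 uM (half-log steps, 0.5% DMSO), with gain or loss scored relative to DMSO.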

[7] = read-out: Apoptosis regulator Bcl-2 (Homo sapiens) (UniProt P10415); test: LTEA_HepaRG_BCL2: Life Technologies and Expression Analysis (LTEA) Assay for Bcl-2 gene using HepaRG (AID 2283475)
Outline: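 Differentiated human HepaRG cells in serum-free induction medium exposed 48 h, in duplicate, to 8-point half-log series from 100 uM in 0.5% DMSO. BCL2 mRNA by qRT-PCR (TaqMan/Fluidigm), normalized to ACTB, GAPDH, POLR2A; bidirectional fit against DMSO.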

[8] = read-out: Bcl-2 (BID) gene, BID (gene 637); test: LTEA_HepaRG_BID: Life Technologies and Expression Analysis (LTEA) Assay for Bcl-2 (BID) gene using HepaRG (AID 2283476)
Outline: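 Gene expression by qRT-PCR in HepaRG cells after 48 h exposure, duplicate wells, eight half-log concentrations topping at 100 uM in 0.5% DMSO. Normalized to ACTB, GAPDH, POLR2A; bidirectional fitting relative to DMSO.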

Caspase-3 (Homo sapiens) = Caspase-3 (Homo sapiens) (UniProt P42574); test: LTEA_HepaRG_CASP3: Life Technologies and Expression Analysis (LTEA) Assay for cysteine-aspartic acid protease (CASP3) using HepaRG (AID 2283477)
Outline: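 Read-out is CASP3 mRNA level by TaqMan qRT-PCR in human HepaRG cells after 48 h chemical exposure. Eight half-log concentrations topping at 100 uM were tested in 0.5% DMSO; gain or loss was fitted relative to DMSO.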

[9] = read-out: Cytochrome P450 (CYP24A1), CYP24A1 (gene 1591); test: LTEA_HepaRG_CYP24A1: Life Technologies and Expression Analysis (LTEA) Assay for Cytochrome P450 (CYP24A1) using HepaRG (AID 2283478)
Outline: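 HepaRG, 48 h chemical exposure, 8-pt half-log CRC from 100 uM, 0.5% DMSO vehicle, duplicates. Endpoint: CYP24A1 mRNA by Fluidigm TaqMan qRT-PCR, normalized ACTB/GAPDH/POLR2A; gain/loss fit vs DMSO.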

[10] = read-out: Cytochrome P450 (CYP1A2), CYP1A2 (gene 1544); test: LTEA_HepaRG_CYP1A2: Life Technologies and Expression Analysis (LTEA) Assay for Cytochrome P450 (CYP1A2) using HepaRG (AID 2283479)
Outline: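 CYP1A2 transcript induction or loss, quantified by Fluidigm qRT-PCR against three housekeeping genes, was fitted bidirectionally against 0.5% DMSO controls. Human HepaRG cells received eight half-log concentrations from 100 uM over 48 h.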

[11] = read-out: Cytochrome P450 (CYP2B6), CYP2B6 (gene 1555); test: LTEA_HepaRG_CYP2B6: Life Technologies and Expression Analysis (LTEA) Assay for Cytochrome P450 (CYP2B6) using HepaRG (AID 2283481)
Outline: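 HepaRG cells plated 48 h, switched to serum-free induction medium, then dosed 48 h (8 points, half-log from 100 uM, 0.5% DMSO). RNA isolated; CYP2B6 expression measured by qRT-PCR; gain or loss fitted relative to DMSO.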

[12] = read-out: Cytochrome P450 2C19 (Homo sapiens) (UniProt P33261); test: LTEA_HepaRG_CYP2C19: Life Technologies and Expression Analysis (LTEA) Assay for CYP2C19 using HepaRG (AID 2283482)
Outline: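 Transcript levels of CYP2C19 were quantified by qRT-PCR after HepaRG cells were treated for 48 hours with test chemicals up to 100 uM (eight half-log concentrations, 0.5% DMSO vehicle). Gain or loss of signal was fitted relative to DMSO.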

CYP2C8 (gene 1558) = test: LTEA_HepaRG_CYP2C8: Life Technologies and Expression Analysis (LTEA) Assay for CYP2C8 using HepaRG (AID 2283483)
Outline: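 CYP2C8 mRNA induction or loss, by qRT-PCR normalized to ACTB/GAPDH/POLR2A, is read in HepaRG cells after 48 h treatment. Concentrations run from 100 uM down in half-log dilutions, with 0.5% DMSO as vehicle and baseline.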

CYP2C9 (gene 1559) = test: LTEA_HepaRG_CYP2C9: Life Technologies and Expression Analysis (LTEA) Assay for CYP2C9 using HepaRG (AID 2283484)
Outline: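 Cells plated 48 h, switched to serum-free induction medium, then treated in duplicate for 48 h at eight concentrations (max 100 uM, 0.5% DMSO). RNA then analysed by qRT-PCR for CYP2C9; curves fitted in both directions relative to DMSO.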

CYP2E1 (gene 1571) = test: LTEA_HepaRG_CYP2E1: Life Technologies and Expression Analysis (LTEA) Assay for CYP2E1 using HepaRG (AID 2283485)
Outline: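 HepaRG cells, plated 48 h, then exposed 48 h in serum-free induction medium to eight half-log concentrations from 100 uM in 0.5% DMSO, duplicate. CYP2E1 mRNA by qRT-PCR, normalized to ACTB/GAPDH/POLR2A; bidirectional fit versus DMSO.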

CYP4A11 (gene 1579) = test: LTEA_HepaRG_CYP4A11: Life Technologies and Expression Analysis (LTEA) Assay for CYP4A11 using HepaRG (AID 2283486)
Outline: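 HepaRG, 48 h chem exposure, 8 conc (100 uM top, half-log), 0.5% DMSO vehicle; qRT-PCR readout, housekeeping-gene normalized; bidirectional curve fit vs DMSO baseline.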

[13] = read-out: cysteine-aspartic acid protease (CASP8), CASP8 (gene 841); test: LTEA_HepaRG_CASP8: Life Technologies and Expression Analysis (LTEA) Assay for cysteine-aspartic acid protease (CASP8) using HepaRG (AID 2283480)
Outline: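 HepaRG, 48 h exposure, duplicate wells; 8 conc, half-log from 100 uM, 0.5% DMSO. Serum-free induction medium. CASP8 mRNA by TaqMan qRT-PCR, norm. ACTB/GAPDH/POLR2A; gain/loss fitted vs DMSO.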

Measured: AC50

Caspase-3 (Homo sapiens), sequence (P42574 whole entry, looked up): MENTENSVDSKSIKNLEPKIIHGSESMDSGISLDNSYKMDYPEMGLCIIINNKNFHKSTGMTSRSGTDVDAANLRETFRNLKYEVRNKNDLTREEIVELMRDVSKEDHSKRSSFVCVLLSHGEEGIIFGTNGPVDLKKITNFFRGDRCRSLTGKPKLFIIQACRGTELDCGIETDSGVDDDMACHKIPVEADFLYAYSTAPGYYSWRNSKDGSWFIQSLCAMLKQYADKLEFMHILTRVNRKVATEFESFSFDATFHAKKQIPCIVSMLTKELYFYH
Cytochrome P450 2C19 (Homo sapiens), sequence (P33261 whole entry, looked up): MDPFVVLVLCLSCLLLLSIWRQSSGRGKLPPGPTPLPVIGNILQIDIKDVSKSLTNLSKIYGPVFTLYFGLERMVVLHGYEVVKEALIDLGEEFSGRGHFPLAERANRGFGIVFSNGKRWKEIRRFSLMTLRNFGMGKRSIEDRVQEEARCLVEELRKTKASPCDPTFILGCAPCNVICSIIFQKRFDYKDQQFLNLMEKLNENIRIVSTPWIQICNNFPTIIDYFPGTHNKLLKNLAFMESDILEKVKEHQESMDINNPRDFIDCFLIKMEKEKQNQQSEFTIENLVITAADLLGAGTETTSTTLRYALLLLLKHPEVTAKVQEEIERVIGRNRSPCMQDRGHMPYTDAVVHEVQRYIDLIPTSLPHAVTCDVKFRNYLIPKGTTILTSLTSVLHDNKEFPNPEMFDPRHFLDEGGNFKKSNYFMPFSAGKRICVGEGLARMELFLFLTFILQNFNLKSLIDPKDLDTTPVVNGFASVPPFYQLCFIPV
Apoptosis regulator Bcl-2 (Homo sapiens), sequence (P10415 whole entry, looked up): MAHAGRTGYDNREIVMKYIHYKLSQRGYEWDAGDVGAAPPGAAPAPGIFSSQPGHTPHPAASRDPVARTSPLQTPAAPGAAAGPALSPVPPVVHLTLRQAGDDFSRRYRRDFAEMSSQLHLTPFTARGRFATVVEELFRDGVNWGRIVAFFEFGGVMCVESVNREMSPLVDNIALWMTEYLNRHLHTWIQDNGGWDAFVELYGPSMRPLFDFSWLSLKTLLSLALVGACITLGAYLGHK

COS(=O)(=O)OC
active: [10] 31 µM
not listed: [13]
inactive: all other assays above

CCOP(=S)(OCC)SCSC(C)(C)C
active: [5] 29.5 µM | CYP2E1 (gene 1571) 28.8 µM
not listed: [13]
inactive: all other assays above

Oc1ccc(Cl)cc1Cl
active: [8] 12.2 µM
not listed: [4] | [13]
inactive: all other assays above

Cc1cccc([N+](=O)[O-])c1
active: [11] 8.74 µM
not listed: [13]
inactive: all other assays above

NS(=O)(=O)C(F)(F)C(F)(F)C(F)(F)C(F)(F)C(F)(F)C(F)(F)C(F)(F)C(F)(F)F
active: [1] 14.9 µM | [2] 17.6 µM | [4] 4.81 µM | [5] 11.4 µM | BCL2L11 (gene 10018) 4.05 µM | [6] 10 µM | [7] 2.79 µM | Caspase-3 (Homo sapiens) 3.73 µM | [10] 5 µM | [13] 12.9 µM | [11] 9.56 µM | [12] 9.68 µM | CYP2C8 (gene 1558) 11.1 µM | CYP2C9 (gene 1559) 12.7 µM | CYP2E1 (gene 1571) 6.73 µM | CYP4A11 (gene 1579) 12.6 µM
inactive: [3] | [8] | [9]
